Source: PubChem BioAssay AID624351 (Southern Research Specialized Biocontainment Screening …, 2012)
The campaign covered roughly 2,400 compounds. About 1,400 (58%) were called active.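 The calls were made as follows: active = inhibition of 30% or more at any tested dose; inconclusive = primary hits over the limit that were never retested; inactive = the rest.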 The set was probably picked from earlier hits. Some of the results follow.

Test: coupled detection enzyme interference, dose response, artefact control for MgcRacGAP inhibitor project, biochemical, coupled enzyme counter-screen (AID 624351);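 also: signal is the ADP detection kit reading of free GDP without any GAP enzyme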;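 as to inhibition: 0% = median positive control wells and 100% = median negative control wells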
Settings: ADP Hunter coupled enzyme counter-screen, fluorescence, no MgcRacGAP; series mostly up to 80 µM; inhibition: at the top concentration
With CC(=O)Nc1ccc(OC(=O)c2ccc(Br)c([N+](=O)[O-])c2)cc1 the “inhibition” value was 9.25% (inactive). In the case of CSc1nc(/C=C2\C=Nc3ccccc32)c(O)n1C, the IC50 is reported as 45.4 µM (active). In the case of COc1cc(/C=N/N=C(\N)c2nonc2N)ccc1O, the IC50 is reported as 30.3 µM (active). With Cc1ccc(S(=O)(=O)/N=S(/c2ccccc2)C(C)C)cc1 (stereo not given) the “inhibition” value was 6.9% (inactive). With O=C(Oc1ccc(N(C(=O)c2ccncc2)S(=O)(=O)c2cccs2)cc1)c1ccncc1 the “inhibition” value was 7.67% (inactive). With O=C(COc1cccc2cccnc12)N/N=C/c1ccc(O)cc1 the IC50 was 80 µM (active). In the case of COc1ccc(C=Nc2ccc3[nH]ncc3c2)c(O)c1, the IC50 is reported as 38.4 µM (active). In the case of c1ccc(CC2CCN(Cc3ccccn3)CC2)cc1, the “inhibition” value is reported as 17.1% (inactive). With COc1cccc(C(=O)N2CCN(C3CCCCC3)CC2)c1 the “inhibition” value was 11.9% (inactive). In the case of Cc1ccc(Nc2c(-c3ccco3)nc3ccccn23)cc1, the “inhibition” value is reported as 17.8% (inactive). With Oc1ccc(-c2csc(-c3cccnc3)n2)cc1O the IC50 was 11 µM (active). With O=C1/C(=C/c2ccccc2[N+](=O)[O-])COc2ccccc21 the “inhibition” value was 3.33% (inactive). In the case of COc1cc(C(C[N+](=O)[O-])c2c(N)n(C)c(=O)n(C)c2=O)ccc1O (stereo not given), the “inhibition” value is reported as 28.1% (inactive). With Cc1ccc(CN2CCN(C(=O)CC(C)C)CC2)cc1 the “inhibition” value was 9.93% (inactive). For COc1cc(C2NC(=O)C(C#N)=C(S)N2c2ccc(C)cc2)ccc1OC(C)C (stereo not given), the “inhibition” value was 2.55% (inactive). With CCOc1ccccc1CN1CCC(N2CCOCC2)CC1 the “inhibition” value was 20.6% (inactive). For COc1cc(N2C(=O)C=CC2=O)ccc1N1C(=O)C=CC1=O, the “inhibition” value was 3.9% (inactive). With Cc1cc(-c2n[nH]c(=S)n2/N=C/c2ccc(Br)s2)n[nH]1 the IC50 was 80.5 µM (active). With O=[N+]([O-])c1ccc(C2CC(c3ccccc3)=Nc3ccccc3S2)cc1 (stereo not given) the “inhibition” value was 2.52% (inactive). In the case of c1cc2c(cc1NC1CCCCCC1)OCO2, the IC50 is reported as 45.1 µM (active). For Cc1cc(Cl)c(OCCOCCN2CCN(C)CC2)c(Br)c1, the “inhibition” value was 24.2% (inactive). In the case of CCN(CC)CCCNc1nc2ccccc2c2[nH]c3ccc(OC)cc3c12, the “inhibition” value is reported as 20.3% (inactive). In the case of COc1cc(/C(C)=N/NC(=O)Cc2c(C)[nH][nH]c2=O)ccc1O, the IC50 is reported as 70.3 µM (active). For Cc1ccc(O)c(N=Cc2sc3ccccc3c2Cl)c1, the IC50 was 39.7 µM (active). For CN=c1scc(C)n1/N=C/c1cc(Br)c(O)c(Br)c1, the IC50 was 69.6 µM (active). In the case of CC(=O)N1CCN(c2ccc(NCc3ccc4c(c3)OCO4)cc2)CC1, the IC50 is reported as 9.9 µM (active). For CN(C)c1ccc(/C=C2/NC(=O)NC2=O)cc1, the IC50 was 52.8 µM (active). In the case of O=S(=O)(O)c1cc(O)c(N=Nc2ccc(O)cc2O)c2ccccc12, the IC50 is reported as 30.7 µM (active). In the case of Cc1ccc(COC(=O)Cc2coc3cc(O)ccc23)cc1, the IC50 is reported as 28.9 µM (active). With Cc1ccc(S(=O)(=O)N[C@H](C(=O)OCn2nnc3ccccc3c2=O)C(C)C)cc1 the “inhibition” value was 1.81% (inactive). For COc1cc(Br)c(CNc2cc(C)ccc2C)cc1OC, the “inhibition” value was 22.4% (inactive). With CC(C)[C@H](N[C@@H](C)c1ccccc1)c1c(O)ccc2ccccc12 the IC50 was 17.4 µM (active). For COc1cc(OC)c(OC)cc1CN1CCN(Cc2ccc(SC)cc2)CC1, the “inhibition” value was 26% (inactive). For CCN(CC)c1ccc(NC(=O)Nc2ccccc2)cc1, the IC50 was 53.3 µM (active). With C#CCOCCOCCOCCNc1nc(N2CCN(C(=O)C([C@@H](C)O)n3cc([C@@H](N)CCCCN)nn3)CC2)nc(N2CCN(C(=O)[C@H](CCCN=C(N)N)n3cc(C(N)[C@@H](C)CC)nn3)CC2)n1 (stereo not given in full) the “inhibition” value was 1.38% (inactive). In the case of COc1cc(/C=N/NC(=O)c2cc(C)oc2C)ccc1O, the IC50 is reported as 49.8 µM (active). In the case of COc1ccc2[nH]c3c(N4CCC(O)(c5cccc(C(F)(F)F)c5)CC4)ncnc3c2c1, the “inhibition” value is reported as -0.29% (inactive). For CCc1c(C)nc(N2CCN(c3ccc(OC)cc3)CC2)[nH]c1=O, the “inhibition” value was 24.9% (inactive). For COc1cccc2[nH]c(C(=O)NN)c(N)c12, the “inhibition” value was 19.8% (inactive). In the case of CN(C)c1ccc(O)c2c1CC1CC3[C@@H](N(C)C)C(=O)C(C(N)=O)=C(O)[C@]3(O)C(=O)C1=C2O (stereo not given in full), the “inhibition” value is reported as -7.5% (inactive). For COc1cccc(OC)c1OCCCCN1CCCC1, the “inhibition” value was 17.8% (inactive). With CC1CC(C)CN(CC(=O)NC(c2ccccc2)c2ccccc2)C1 (stereo not given) the “inhibition” value was 10.7% (inactive). With COc1cc(/C=N/NC(=O)CCN2CCCCC2)ccc1O the IC50 was 34.3 µM (active). For Cc1ccc(C)c(-n2sc3ccc(F)cc3c2=O)c1, the “inhibition” value was 12.9% (inactive). In the case of COc1ccc(OC)c(CN2CCSCC2)c1, the “inhibition” value is reported as -3.93% (inactive). With CC1=CC(c2ccccc2)NC(=S)N1 (stereo not given) the “inhibition” value was -6.82% (inactive). For C#CCOCCOCCOCCNc1nc(N2CCN(C(=O)C([C@@H](C)O)n3cc([C@@H](N)CCCCN)nn3)CC2)nc(N2CCN(C(=O)[C@H](CO)n3cc([C@@H](N)C(C)C)nn3)CC2)n1 (stereo not given in full), the “inhibition” value was 2.49% (inactive). In the case of O=C(Nc1ccccc1)c1cccc(-c2nnc(-c3ccccc3)o2)c1, the “inhibition” value is reported as 4.13% (inactive). In the case of O=[N+]([O-])/C=C/c1ccc2c(ccn2Cc2ccccc2)c1, the “inhibition” value is reported as 0.07% (inactive). With CCOc1cc(/C=N/NC(=O)C(=O)NCc2cccnc2)ccc1O the IC50 was 51.2 µM (active). In the case of COc1ccc(NC2CCCN(C(=O)CSc3ccccc3)C2)cc1OC (stereo not given), the IC50 is reported as 68.5 µM (active). For CC1Cc2ccccc2N1C(=O)CNCCCN(C)C (stereo not given), the “inhibition” value was 25.2% (inactive). In the case of CCN(CC)c1ccc(/C=N/N2CCOCC2)cc1, the IC50 is reported as 40.3 µM (active). In the case of CC(OC(=O)CCN=C1NS(=O)(=O)c2ccccc21)C(=O)Nc1ccc(N(C)C)cc1 (stereo not given), the IC50 is reported as 50.9 µM (active). In the case of COc1cc(/C=N\NC(=O)CNC(=O)c2cccc([N+](=O)[O-])c2)ccc1O, the IC50 is reported as 18.4 µM (active). With CN(C)c1ccc2c(c1)C(=NO)c1ccccc1-2 the IC50 was 42.8 µM (active). With CN(C)c1ccc(/C=N/O)cc1 the IC50 was 23.9 µM (active). With CCOC(=O)c1c(N)sc2c(O)c(Br)ccc12 the IC50 was 58.1 µM (active). For COC(=O)C(C(=O)OC)C(C)C(C(=O)OC)C(=O)OC, the “inhibition” value was 4.32% (inactive). In the case of Cc1[nH]c2ccccc2c1-c1csc(NC(=O)CSCCO)n1, the “inhibition” value is reported as 19.5% (inactive). In the case of O=C(CNCc1ccco1)Nc1cccc(S(=O)(=O)N2CCCCC2)c1, the “inhibition” value is reported as 15.6% (inactive). With COc1ccc(NCC(O)COc2ccc(C(C)(C)C)cc2)cc1 (stereo not given) the “inhibition” value was 22.3% (inactive). With Oc1ccc(/C=N/Nc2ccc(C(F)(F)F)cn2)cc1 the IC50 was 29.7 µM (active). In the case of Nc1ccc2nc(Cc3ccccc3)[nH]c2c1, the IC50 is reported as 72.6 µM (active). For CC1CCCC(N2CCN(C(=O)c3ccc([N+](=O)[O-])cc3)CC2)C1 (stereo not given), the “inhibition” value was -14.3% (inactive). In the case of Oc1ccc(Nc2ncnc3c2oc2ccccc23)cc1, the IC50 is reported as 20 µM (active). For CCOC(=O)C1(C)C=C(Nc2ccc(O)cc2)C(=O)N1c1ccc(O)cc1 (stereo not given), the IC50 was 19.6 µM (active). With CCN(CC)CC(C)(C)C(=O)/C=C/c1ccc(/C=C/C(=O)C(C)(C)CN(CC)CC)cc1 the “inhibition” value was 2.34% (inactive). With Cc1ccc(CCC(=O)Nc2ccc(N(C)C)cc2)o1 the IC50 was 57.5 µM (active). In the case of O=C(O)c1ccc(-c2ccc(/C=c3/sc4nc5ccccc5n4c3=O)o2)cc1Cl, the “inhibition” value is reported as 7.6% (inactive). In the case of COC(=O)c1[nH]c2ccc(C)cc2c1NC(=O)Oc1ccccc1, the “inhibition” value is reported as 15.6% (inactive). For FC(F)(F)c1cccc(N2CCC(N=CN3CCCCCC3)=N2)c1, the IC50 was 50 µM (active). With CCCCc1nc2ccccc2c(NC(=O)CN2CCN(C)CC2)c1CCC the inhibition was 22.9% [at 40 µM] (inactive). In the case of CN1CCN(CCCNCc2cn(CCC#N)c3ccccc23)CC1, the “inhibition” value is reported as -1.13% (inactive). In the case of COc1ccc(NC(=O)CNCc2cccs2)c(OC)c1, the “inhibition” value is reported as 14.5% (inactive). In the case of O=C(CN1CCOCC1)Nc1ccc2c(c1)OCCO2, the “inhibition” value is reported as 14.5% (inactive). For S=c1[nH]cc2cnccn12, the IC50 was 72.1 µM (active). With COc1ccc2c(c1)Sc1ccccc1N2 the IC50 was 34.1 µM (active). With COc1ccc(NC(=O)/C(Cl)=C(/Cl)S(=O)Cc2ccccc2)cn1 (stereo not given) the “inhibition” value was 4.52% (inactive). For CN1C(=O)/C(=C/C=C2/CCCN2C)N(C)C1=S, the IC50 was 24.6 µM (active). For Fc1ccccc1Nc1n[nH]c(=S)s1, the IC50 was 47.7 µM (active). With COc1ccc(/C=N/n2c(-c3n[nH]c4c3CCC4)n[nH]c2=S)c(OC)c1OC the IC50 was 65.7 µM (active). For CCC1=NN2C(=N)/C(=C\c3ccc(SCc4ccco4)o3)C(=O)N=C2S1, the “inhibition” value was 1.01% (inactive). For CCn1c(SC(C)C)nnc1-c1cc(-c2ccccc2)sc1N, the IC50 was 26.7 µM (active). For Fc1ccc(CNc2ccc(N3CCN(Cc4ccccc4)CC3)cc2)cc1, the IC50 was 12.3 µM (active). With COc1cc(/C=N/NC(=O)c2cccc(N3CCCC3=O)c2)ccc1O the IC50 was 34.1 µM (active). With Nc1c(/C=C2/C=CC(=O)C(O)=C2)c(=O)nc2sc(CC(=O)N3CCCC3)nn12 the IC50 was 59.4 µM (active). In the case of O=C1NC(=S)NC1=Cc1ccc(O)cc1, the IC50 is reported as 10.2 µM (active). For COc1ccc(/C=C2\C(=O)NC(=O)c3ccccc32)cc1OC, the “inhibition” value was -4.57% (inactive). In the case of O=C1C=CC2(O[C@H](c3ccccc3)[C@@H](c3ccccc3)O2)[C@H](Sc2ccccc2O)C1, the “inhibition” value is reported as -5.72% (inactive). For CN(CC(=O)NCc1ccccc1)Cc1cccc(F)c1, the “inhibition” value was 26.6% (inactive). In the case of COc1ccc(-c2cc3ccccc3n2CC(O)CN2CCCCC2)cc1 (stereo not given), the “inhibition” value is reported as 17.7% (inactive). For CSc1ccc(CN2CCC(N3CC(C)OC(C)C3)CC2)cc1 (stereo not given), the “inhibition” value was 24.7% (inactive). For O=[N+]([O-])c1ccc(N/N=C/c2ccc[nH]2)cc1, the IC50 was 41.1 µM (active). In the case of COc1ccc(S(=O)(=O)N2CCC(N3CCN(Cc4ccccc4)CC3)CC2)cc1, the “inhibition” value is reported as 24.6% (inactive). For Cc1nc(Cl)cc(N/N=C/c2ccc(O)cc2O)n1, the IC50 was 17.3 µM (active). For O=C(N/N=C/c1ccc(N2CCOCC2)s1)c1ccc(O)cc1, the IC50 was 25.2 µM (active). With CCn1c(C)nc2cc(C(=O)N/N=C/c3ccc(O)cc3)ccc21 the IC50 was 81.6 µM (active). In the case of COc1ccc(NC(=O)/C(Cl)=C(/Cl)S(=O)Cc2ccc(Cl)cc2)cn1 (stereo not given), the “inhibition” value is reported as 1.96% (inactive). In the case of O=C(CNC(=O)c1ccccc1Br)N/N=C/c1ccc(O)cc1, the IC50 is reported as 54.3 µM (active). For N#CC(C#N)=C1C=CC=CN1/C(=C\c1ccco1)C(=O)c1ccc(Cl)cc1, the “inhibition” value was -0.35% (inactive). With CCOC(=O)N1CCC(N2CCN(S(=O)(=O)c3ccc4ccccc4c3)CC2)CC1 the “inhibition” value was 11.1% (inactive). In the case of COc1ccccc1CNC(=O)C[C@@H]1C[C@H]2c3cc(N(C)C)ccc3O[C@H]2[C@H](CO)O1, the “inhibition” value is reported as 24.9% (inactive). In the case of O=C1c2c([N+](=O)[O-])cc([N+](=O)[O-])cc2S(=O)N1Cc1ccccc1 (stereo not given), the “inhibition” value is reported as 2.81% (inactive). With CCN=c1scc(C)n1/N=C/c1cc(Br)c(O)c(OC)c1 the IC50 was 28.7 µM (active).
